# Data reported in PubChem BioAssay (NCATS).
# Results filed as inconclusive are left out. Entries that show only a call come without a potency. Active and inactive are the calls of the source. Calls come from the whole dose curve; as a rule, active = well fitted inhibition curve with a large enough effect; inconclusive = small, poorly fitted or top-dose-only effect; inactive = flat fitted curve, though single readings scatter. Bridge positions count the residues as written; N and C are the ends. Square brackets hold non-standard residues; d marks the D form. Peptide text beside a SMILES is read from it. * marks the point of attachment. Ileψ(thiazoline)Cys = CC[C@H](C)[C@H](N)C1=N[C@H](C(=O)*)CS1; d(aIle) = CC[C@H](C)[C@@H](N)C(=O)O; dOrn = NCCC[C@@H](N)C(=O)O
# System: CP211
# Assay: qHTS profiling for inhibitors of Plasmodium falciparum proliferation (AID 504749); note: nearly all actives have a fitted effect of over 60% in size
# Conditions: P. falciparum in erythrocytes, SYBR Green DNA, 72 h; series mostly up to 12.8 µM
# Summary of the method: (§1)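 In a 72 h erythrocytic culture (37 C, humidified, 5% CO2) at 2.5% hematocrit and 0.3% starting parasitemia, compounds were tested; SYBR Green I in detergent lysis buffer stained parasite DNA overnight.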
# Potency is the fitted concentration of half-maximal effect.
row,SMILES,Potency
1,C[C@@H]1C[C@H]2[C@@H]3C[C@H](F)C4=CC(=O)C=C[C@@]4(C)[C@]3(F)[C@H](O)C[C@]2(C)[C@@]1(O)C(=O)CO,inactive
2,C[C@H](O)Cn1cnc2c1c(=O)n(C)c(=O)n2C,inactive
3,CCCCC[C@H](O)/C=C\[C@@H]1[C@H](O)CC(=O)[C@@H]1CCCCCCC(=O)O,inactive
4,CC(=C(CCOP(=O)(O)O)SC(=O)c1ccccc1)N(C=O)Cc1cnc(C)nc1N,inactive
5,NC[C@@H]1O[C@@H](O[C@H]2[C@H](O)[C@H](O[C@@H]3O[C@H](CO)[C@@H](O)[C@H](N)[C@@H]3O)[C@@H](N)C[C@H]2N)[C@H](N)C[C@@H]1O,inactive
6,CCc1c(C)[nH]c2c1C(=O)[C@H](CN1CCOCC1)CC2,inactive
7,C=C1c2c(Cl)ccc(O)c2C(O)=C2C(=O)[C@@]3(O)C(O)=C(C(N)=O)C(=O)[C@@H](N(C)C)[C@@H]3[C@@H](O)[C@H]12,inactive
8,CCC(=O)OCC(=O)[C@@]1(OC(=O)CC)[C@H](C)C[C@@H]2[C@@H]3[C@H]([C@@H](O)C[C@@]21C)[C@]1(C)C=CC(=O)C=C1C[C@@H]3Cl,inactive
9,CC[C@H](C)[C@H](N)C1=N[C@H](C(=O)N[C@@H](CC(C)C)C(=O)N[C@@H](CCC(=O)O)C(=O)N[C@@H](C(=O)N[C@H]2CCCCNC(=O)[C@@H](CC(N)=O)NC(=O)[C@@H](CC(=O)O)NC(=O)[C@@H](Cc3cnc[nH]3)NC(=O)[C@@H](Cc3ccccc3)NC(=O)[C@@H]([C@@H](C)CC)NC(=O)[C@@H](CCCN)NC2=O)[C@@H](C)CC)CS1 ({Ileψ(thiazoline)Cys}-LE[d(aIle)]K[dOrn][d(aIle)][dF][dH][dD][dN]; lactam 4-C),inactive
10,O=C(N/N=C\c1ccc([N+](=O)[O-])o1)c1ccc(O)cc1,5.73 µM (active)
11,C[C@@H](CNC1CCCCC1)OC(=O)c1ccccc1,inactive
12,CCOC(=O)O[C@@H](C)OC(=O)[C@@H]1N2C(=O)[C@@H](NC(=O)[C@@H](N)c3ccccc3)[C@H]2SC1(C)C,inactive
13,Cc1cccc(CN2CCN([C@@H](c3ccccc3)c3ccc(Cl)cc3)CC2)c1,inactive
14,Cc1ccsc1/C=C\C1=NCCCN1C,inactive
15,O=C(O)COCCN1CCN([C@@H](c2ccccc2)c2ccc(Cl)cc2)CC1,inactive
16,C#C[C@]1(O)CC[C@@H]2[C@H]3CCC4=CCCC[C@@H]4[C@@H]3CC[C@@]21C,inactive
17,CC1(C)[C@@H](OC(=O)CCC(=O)O)CC[C@@]2(C)[C@H]1CC[C@@]1(C)[C@H]2C(=O)C=C2[C@H]3C[C@](C)(C(=O)O)CC[C@]3(C)CC[C@@]21C,inactive
18,C[C@H](CCC(=O)O)[C@H]1CC[C@@H]2[C@@H]3[C@@H](O)C[C@H]4C[C@@H](O)CC[C@@]4(C)[C@H]3CC[C@@]21C,inactive
19,CN1CCO[C@H](c2ccccc2)c2ccccc2C1,inactive

# System: CP215
# Assay: as above
# Conditions: P. falciparum in erythrocytes, SYBR Green DNA, 72 h; series mostly up to 12.8 µM
# Summary of the method: as §1
row,SMILES,Potency
1,C[C@@H]1C[C@H]2[C@@H]3C[C@H](F)C4=CC(=O)C=C[C@@]4(C)[C@]3(F)[C@H](O)C[C@]2(C)[C@@]1(O)C(=O)CO,inactive
2,C[C@H](O)Cn1cnc2c1c(=O)n(C)c(=O)n2C,inactive
3,CCCCC[C@H](O)/C=C\[C@@H]1[C@H](O)CC(=O)[C@@H]1CCCCCCC(=O)O,inactive
4,CC(=C(CCOP(=O)(O)O)SC(=O)c1ccccc1)N(C=O)Cc1cnc(C)nc1N,inactive
5,NC[C@@H]1O[C@@H](O[C@H]2[C@H](O)[C@H](O[C@@H]3O[C@H](CO)[C@@H](O)[C@H](N)[C@@H]3O)[C@@H](N)C[C@H]2N)[C@H](N)C[C@@H]1O,inactive
6,CCc1c(C)[nH]c2c1C(=O)[C@H](CN1CCOCC1)CC2,inactive
7,C=C1c2c(Cl)ccc(O)c2C(O)=C2C(=O)[C@@]3(O)C(O)=C(C(N)=O)C(=O)[C@@H](N(C)C)[C@@H]3[C@@H](O)[C@H]12,inactive
8,CC[C@H](C)[C@H](N)C1=N[C@H](C(=O)N[C@@H](CC(C)C)C(=O)N[C@@H](CCC(=O)O)C(=O)N[C@@H](C(=O)N[C@H]2CCCCNC(=O)[C@@H](CC(N)=O)NC(=O)[C@@H](CC(=O)O)NC(=O)[C@@H](Cc3cnc[nH]3)NC(=O)[C@@H](Cc3ccccc3)NC(=O)[C@@H]([C@@H](C)CC)NC(=O)[C@@H](CCCN)NC2=O)[C@@H](C)CC)CS1 ({Ileψ(thiazoline)Cys}-LE[d(aIle)]K[dOrn][d(aIle)][dF][dH][dD][dN]; lactam 4-C),inactive
9,O=C(N/N=C\c1ccc([N+](=O)[O-])o1)c1ccc(O)cc1,4.55 µM (active)
10,CCOC(=O)O[C@@H](C)OC(=O)[C@@H]1N2C(=O)[C@@H](NC(=O)[C@@H](N)c3ccccc3)[C@H]2SC1(C)C,inactive
11,Cc1cccc(CN2CCN([C@@H](c3ccccc3)c3ccc(Cl)cc3)CC2)c1,inactive
12,Cc1ccsc1/C=C\C1=NCCCN1C,inactive
13,O=C(O)COCCN1CCN([C@@H](c2ccccc2)c2ccc(Cl)cc2)CC1,inactive
14,C#C[C@]1(O)CC[C@@H]2[C@H]3CCC4=CCCC[C@@H]4[C@@H]3CC[C@@]21C,inactive
15,CC1(C)[C@@H](OC(=O)CCC(=O)O)CC[C@@]2(C)[C@H]1CC[C@@]1(C)[C@H]2C(=O)C=C2[C@H]3C[C@](C)(C(=O)O)CC[C@]3(C)CC[C@@]21C,inactive
16,C[C@H](CCC(=O)O)[C@H]1CC[C@@H]2[C@@H]3[C@@H](O)C[C@H]4C[C@@H](O)CC[C@@]4(C)[C@H]3CC[C@@]21C,inactive
17,CN1CCO[C@H](c2ccccc2)c2ccccc2C1,inactive
